A selection: hits, their analogues and other compounds. The true share with any hit is near 1.5%.
CRFR2-BP antag: antagonists of CRF-binding protein/CRF-R2 receptor complex | HEK293 CRF-R2/CRF-BP, CRF-induced calcium fluorescence | inhibition, % at 11.8 µM | 350,000 compounds, 0.59% hits | AID 588475;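 active means inhibition of the ligand-induced calcium signal above about 50% at the single tested concentration, limit read from the data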
CRFBP-R2 agonist: CRF-BP/CRF-R2 complex agonism | HEK293 CRF-R2/CRF-BP, calcium dye fluorescence (FLIPR); percent of saturating CRF peptide response | activation, % at 13.2 µM | 350,000 compounds, 0.46% hits | AID 588473;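 active means activation of at least 50%, plus an integration ratio under a set limit after plate pattern correction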;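 further: plate controls were neutral control wells without compound for no effect and CRF at EC100 for full effect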
RTF Ca sens act: cardiac RTF calcium sensitization; P19429+P45379; IANBD-labeled TnC RTF fluorescence at EC20 calcium; 0% EC20 calcium, 100% full calcium; activation, % at 7.2 µM; 340,000 compounds, 0.24% hits; AID 493008;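 active means activation above the mean over all tested compounds plus 3 SD, cut at about 30% in these data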;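 further: rise in fluorescence read as greater calcium sensitivity of cardiac thin filaments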
IDE act: IDE (human) activation, cell-based. P14735. HEK cells, FAbeta-B cleavage, fluorescence polarization; 0% vehicle, 100% cell-free pure enzyme wells. activation, % at 5.96 µM. 340,000 compounds, 0.073% hits. AID 493087;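 active means activation above the mean of all tested compounds plus 3 SD, set per screening campaign, cut at about 17% in these data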
Target sequence (P14735 whole entry, looked up): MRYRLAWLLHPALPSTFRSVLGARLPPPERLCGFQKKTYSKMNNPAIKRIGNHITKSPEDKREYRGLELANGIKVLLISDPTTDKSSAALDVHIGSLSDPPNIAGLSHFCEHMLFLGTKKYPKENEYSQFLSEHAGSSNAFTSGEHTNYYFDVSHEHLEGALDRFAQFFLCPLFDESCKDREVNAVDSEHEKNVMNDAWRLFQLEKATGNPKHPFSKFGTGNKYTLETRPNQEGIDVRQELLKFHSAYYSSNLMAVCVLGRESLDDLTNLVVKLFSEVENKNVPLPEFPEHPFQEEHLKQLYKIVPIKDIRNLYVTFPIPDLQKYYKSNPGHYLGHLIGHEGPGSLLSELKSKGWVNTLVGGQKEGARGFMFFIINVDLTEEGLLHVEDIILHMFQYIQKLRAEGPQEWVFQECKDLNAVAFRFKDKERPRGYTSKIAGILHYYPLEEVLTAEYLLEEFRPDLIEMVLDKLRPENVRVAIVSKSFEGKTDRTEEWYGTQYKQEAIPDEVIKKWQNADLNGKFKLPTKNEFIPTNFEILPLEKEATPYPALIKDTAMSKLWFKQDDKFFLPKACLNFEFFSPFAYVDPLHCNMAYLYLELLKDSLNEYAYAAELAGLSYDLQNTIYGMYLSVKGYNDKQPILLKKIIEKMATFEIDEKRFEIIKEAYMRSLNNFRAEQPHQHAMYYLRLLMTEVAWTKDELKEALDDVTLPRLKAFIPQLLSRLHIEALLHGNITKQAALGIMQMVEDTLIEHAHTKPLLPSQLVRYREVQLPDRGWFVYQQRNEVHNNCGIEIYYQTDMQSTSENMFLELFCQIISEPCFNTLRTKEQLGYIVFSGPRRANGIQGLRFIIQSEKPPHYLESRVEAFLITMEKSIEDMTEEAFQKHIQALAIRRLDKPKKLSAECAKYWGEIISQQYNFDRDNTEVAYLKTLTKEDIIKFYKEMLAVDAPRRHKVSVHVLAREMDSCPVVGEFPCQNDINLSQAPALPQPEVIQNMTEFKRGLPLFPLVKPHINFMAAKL
RTF Ca sens inh: cardiac RTF calcium desensitization; P19429+P45379; inhibition, % at 7.15 µM; 340,000 compounds, 0.12% hits; IANBD-labeled cardiac RTF, Ca2+ fluorescence;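 active means inhibition above the mean inhibition of all tested compounds plus 3 SD, cut at about 17% in these data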;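 further: assay run at fixed EC70 calcium of 1.6 mM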
IDE inh: inhibitors of human insulin-degrading enzyme in cells; P14735; HEK cells, FAbetaB cleavage, fluorescence polarization; inhibition, % at 5.59 µM; 320,000 compounds, 0.41% hits;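 active means percent inhibition above the average of all tested compounds plus 3 SD, set per screening campaign, cut at about 16% in these data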;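 further: IDE supplied by intact live HEK cells; FP after avidin binding of uncleaved biotin substrate so inhibition keeps polarization high; 0% = DMSO wells and 100% = 60 µM reference IDE inhibitor Ii1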
Active calls of the source: *; . = no result shown.

SMILES	CRFR2-BP antag	CRFBP-R2 agonist	RTF Ca sens act	IDE act	RTF Ca sens inh	IDE inh
O=C(c1cnn(C(=O)c2ccco2)c1)c1cc(Cl)cc(Cl)c1O	12	0	-1	-1	-9	1
Cc1ccc(C(=O)NN2C(=O)/C(=C/c3cccn3C)SC2=S)cc1	11	0	15	3	-28	12
COc1ccc2c(c1)C(=O)N(Cc1ccccc1)C(=O)C2(C)C	-1	1	-6	2	-1	-1
Cc1cc2oc(=O)cc(CNc3ccccc3F)c2cc1O	3	0	1	1	2	5
CCc1ccc(/C=C2/SC(N3CCOCC3)=NC2=O)cc1	-5	1	3	-1	-5	-1
C[C@@H]1CN(S(=O)C(C)(C)C)[C@@H](CCO)/C1=C\c1ccccc1 (stereo partly specified)	3	-2	-4	-2	-8	.
COc1ccccc1CNC(=O)CCc1nnc2ccc(NCCCN3CCCC3=O)nn12	99*	1	5	4	2	-1
CCOC(=O)/C(=C/c1ccc(OC(=O)c2ccccc2)cc1)C(C)=O	-65	20	7	-6	-5	0
CC(=O)N1CCOc2ccc(S(=O)(=O)NCC3CCC(C(=O)Nc4ccc(C)cn4)CC3)cc21 (stereo unspecified)	10	1	-4	2	-4	-1
COc1ccc2[nH]c3c(c2c1)CCNC3c1ccc([N+](=O)[O-])o1 (stereo unspecified)	-24	14	33*	2	-32	-1
CC(Cc1cccnc1)NC(=O)c1ccccc1OC1CCN(S(C)(=O)=O)CC1 (stereo unspecified)	22	5	10	-2	-7	-1
Cc1ccccc1C(=O)N(Cc1nc2ccccc2c(=O)[nH]1)C1CCCC1	-85	2	7	-4	-7	-4
CC(=O)Nc1ccc(NC(=O)C(C)OC(=O)C2CCCCC2)cc1 (stereo unspecified)	52*	-6	-2	4	2	1
COc1ccc(C2NC(=O)NC(C)=C2[N+](=O)[O-])cc1 (stereo unspecified)	6	1	-1	7	1	2
CN1CCN(c2ccc(NC(=O)COc3ccccc3)cc2Cl)CC1	17	1	9	0	-6	.
C#CCN1c2ccccc2Sc2cccnc21	-1	0	30*	3	-40	-9
COc1ccc(NC(=O)CN(C)C(=O)c2ccc(S(=O)(=O)Nc3ccccc3C)cc2)cc1	0	-1	2	1	-8	.
CCOc1ccc2nc(/N=C/c3nc(-c4ccc(Br)cc4)oc3O)sc2c1	-116	147*	15	-15	-1	5
CCN(CC)c1ccc(/C=C(\C#N)C(=O)NCc2ccccc2)cc1	-25	31	36*	-17	-14	23*
O=C(O)c1ccccc1C1=Nc2ccc(O)cc2Oc2cc(O)ccc21	-93	107*	117*	13	-159	6
N#Cc1c(-c2cccs2)nc(SCc2ccc(Cl)cc2)[nH]c1=O	55*	-1	1	-2	-11	.
COc1ccc(OC)c2c1sc(=NC(=O)C1COc3ccccc3O1)n2C (stereo unspecified)	82*	5	-2	6	2	1
CCc1ccc(OCC(=O)Nc2cc(S(=O)(=O)CC)ccc2O)cc1	-16	4	-2	-3	1	7
CCCCN(C(=O)c1ccc(Cl)c(S(=O)(=O)N2CCOCC2)c1)c1c(N)n(CCC)c(=O)[nH]c1=O	-2	1	-3	2	2	6
CCCC1(CC)C(=O)NC(=O)N=C1N (stereo unspecified)	1	0	-1	4	-4	.
SMILES	CRFR2-BP antag	CRFBP-R2 agonist	RTF Ca sens act	IDE act	RTF Ca sens inh	IDE inh
CCOC(=O)C(Sc1nnc(-c2ccncc2)o1)C(C)=O (stereo unspecified)	94*	-3	3	-2	0	4
Cc1ccc(OCC(=O)Nc2ccc([N+](=O)[O-])cn2)cc1C	51*	6	-3	6	0	1
CCCc1nc2sc3ccccc3c(=O)c2c(=O)n1Cc1ccco1	-142	55*	-6	3	-3	.
Cc1cc(C=O)c2c(c1)C=CC1(Oc3ccccc3C(=O)N1C)O2 (stereo unspecified)	.	.	.	.	.	25*
O=C(NNC(=S)NC(=O)c1ccccc1)c1ccc([N+](=O)[O-])cc1	21	40	5	-2	2	-5
CN(C)c1ccc(/C=C2\CCC/C(=C\c3ccccc3)C2=O)cc1	-69	31	84*	-6	-87	7
COc1ccc(Cn2c(-c3ccco3)nc3c(c(=O)c4ccccc4n3C)c2=O)cc1	72*	-4	7	9	0	5
CC(=O)OCC(=O)C1(O)CCC2C3CC(C)C4=CC(=O)C=CC4(C)C3(F)C(O)CC21C (stereo unspecified)	-12	2	-6	2	-2	.
Cc1cc(C)c2c(CC(=O)Nc3nccs3)coc2c1	99*	3	-3	1	-10	-1
Cc1cc(=O)[nH]c2cc(O)ccc12	6	0	-3	3	-2	6
CC(C)C[C@H]1CN=C(Nc2ccccc2)N1CC1CCCCCC1	-4	6	-4	4	-5	6
CCCc1nc2sc3ccccc3c(=O)c2c(=O)n1Cc1ccc(OC)cc1	-6	-1	.	.	.	-2
CCOc1ccccc1C(=O)OCC(=O)NCC1CCCO1 (stereo unspecified)	108*	1	4	3	-2	-1
CN(CC(=O)Nc1ccc(Cl)c(C(F)(F)F)c1)C(=O)CCCNC(=O)c1ccc(Cl)cc1	-4	1	4	2	3	2
CCOC(=O)C(CCCCCCC(NC(C)=O)(C(=O)OCC)C(=O)OCC)(NC(C)=O)C(=O)OCC	-6	0	83*	0	0	3
Cc1ccc(C(=O)N(Cc2ccco2)c2c(N)n(Cc3ccccc3)c(=O)[nH]c2=O)cc1	2	-1	.	.	.	.

Source: PubChem
